Test systems include SR leukemia; RPMI-8226 leukemia; OVCAR-8 ovarian; OVCAR-5 ovarian; OVCAR-4 ovarian; SK-OV-3 ovarian; IGROV1 ovarian; OVCAR-3 ovarian; HS 578T breast; NCI/ADR-RES ovarian; BT-549 breast; MDA-MB-435 melanoma; SW-620 colon; MCF7 breast; HCT-116 colon; HCC-2998 colon; KM12 colon; T-47D breast.
Test in all cases: NCI-60 one-dose screen, 48 h (100 = growth as untreated, 0 = no growth, -100 = all killed)
Details in all cases: 10 µM unless noted

Results on 9 compounds are retold here after PubChem BioAssay (NCI).

This is part of a sample that, as a whole, favours compounds with a hit. Of some 83,000 tested, about 20% had one in any assay.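 48-hour exposure, single concentration, 96-well plates; percent growth endpoint where 0 means no net growth. Active: below 10.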 Values without a mark were called inactive. Activity calls are given as the source filed them.

In the case of `O=S(=O)(c1ccccc1)N1CCCN(c2nc(-c3ccccc3)nc3nc(-c4ccccc4)oc23)CC1`, the growth with SR leukemia was 104%; in the assay on RPMI-8226 leukemia it was 98.1%; in the assay with OVCAR-8 ovarian, 104%; with OVCAR-5 ovarian, 106%; with OVCAR-4 ovarian it was 105%; in the assay with SK-OV-3 ovarian, 103%. The growth was 100% with IGROV1 ovarian; 117% with OVCAR-3 ovarian; 116% in the assay on HS 578T breast; 104% with NCI/ADR-RES ovarian; 107% with BT-549 breast; 102% with MDA-MB-435 melanoma. Moreover, the growth was 109% in the assay with SW-620 colon; 90.8% in the assay on MCF7 breast; 89.5% in the assay with HCT-116 colon; 108% in the assay with HCC-2998 colon; 113% in the assay on KM12 colon.

On to `COc1cc(C(=O)/C=C/c2c(-c3cccs3)nc3ccccn23)cc(OC)c1OC`, for which the growth with SR leukemia was 13.8%; in the assay on RPMI-8226 leukemia it was -9.49% (active); in the assay with OVCAR-8 ovarian, 9.84% (active); in the assay with OVCAR-5 ovarian, 18.4%; in the assay with OVCAR-4 ovarian, 13.1%; with SK-OV-3 ovarian it was 3.6% (active). Further, the growth in the assay on IGROV1 ovarian was 13.1%; with OVCAR-3 ovarian, -36.5% (active); in the assay on HS 578T breast, -1.24% (active); in the assay on NCI/ADR-RES ovarian, -15.6% (active); with BT-549 breast, -16.9% (active); in the assay with MDA-MB-435 melanoma, 11%. Moreover, the growth in the assay with SW-620 colon is 4.78% (active); in the assay with MCF7 breast, 7.96% (active); with HCT-116 colon, -5.59% (active); in the assay with HCC-2998 colon it was 17.1%; with KM12 colon it was -25.6% (active).

As for `O=C(CCC(=O)c1nc2ncccc2[nH]1)NN1C(=O)CSC1c1ccc(Cl)cc1` (stereo unspecified), the growth in the assay on SR leukemia was 55.9%; in the assay with RPMI-8226 leukemia, 87.1%; with OVCAR-8 ovarian, 101%; in the assay with OVCAR-5 ovarian, 106%; in the assay on OVCAR-4 ovarian, 94.1%; with SK-OV-3 ovarian, 100%. The growth is 86.7% in the assay on IGROV1 ovarian; 98.7% in the assay with OVCAR-3 ovarian; 101% in the assay with HS 578T breast; 100% with NCI/ADR-RES ovarian; 90.7% in the assay with T-47D breast; 99.7% in the assay on MDA-MB-435 melanoma. For the same compound, the growth was 81.4% in the assay on SW-620 colon; 87% with MCF7 breast; 86% with HCT-116 colon; 112% in the assay with HCC-2998 colon; 94.7% in the assay on KM12 colon.

For the compound `Nc1ccc([N+](=O)[O-])cc1N=C/C=C/c1ccccc1`, the growth in the assay with SR leukemia was 35.5%; in the assay on RPMI-8226 leukemia, 25.6%; in the assay with OVCAR-8 ovarian, 79.9%; in the assay on OVCAR-5 ovarian, 90.9%; in the assay on OVCAR-4 ovarian, 79.4%; with SK-OV-3 ovarian it was 87.6%. For the same compound, the growth was 64.8% in the assay with IGROV1 ovarian; 84.1% with OVCAR-3 ovarian; 67.4% in the assay with HS 578T breast; 50.9% in the assay with NCI/ADR-RES ovarian; 55% with BT-549 breast; 5.57% (active) with MDA-MB-435 melanoma. For the same compound, the growth is 35.3% in the assay with SW-620 colon; 51.5% with MCF7 breast; 67.2% in the assay on HCT-116 colon; 73% with HCC-2998 colon; 40.3% in the assay on KM12 colon.

`NNC(=S)N/N=C/c1ccccn1`: the growth is 5.56% (active) with SR leukemia; 28.9% in the assay on RPMI-8226 leukemia; 20% in the assay on OVCAR-8 ovarian; 40.3% in the assay on OVCAR-5 ovarian; 29.2% in the assay with OVCAR-4 ovarian; 24.3% in the assay with SK-OV-3 ovarian. The growth was 40.2% in the assay with IGROV1 ovarian; 21.7% with OVCAR-3 ovarian; 31.8% in the assay on HS 578T breast; 17.8% in the assay with NCI/ADR-RES ovarian; 55% in the assay on BT-549 breast; 46.4% with MDA-MB-435 melanoma. Moreover, the growth was 51.3% with SW-620 colon; 15.7% in the assay on MCF7 breast; 19.8% with HCT-116 colon; 28.8% in the assay on HCC-2998 colon; 29.2% in the assay with KM12 colon.

Consider `Cn1c(O)c(C(/C=C/c2ccccc2)=Nc2ccccc2N)c(=O)n(C)c1=O`, for which the growth was -19.7% (active) in the assay on SR leukemia; 58.7% with RPMI-8226 leukemia; 107% in the assay on OVCAR-8 ovarian; 83.4% in the assay on OVCAR-5 ovarian; 101% with OVCAR-4 ovarian; 110% in the assay with SK-OV-3 ovarian. Further, the growth in the assay on IGROV1 ovarian is 77.4%; with OVCAR-3 ovarian, 105%; in the assay with HS 578T breast, 110%; with NCI/ADR-RES ovarian, 96.5%; in the assay with T-47D breast, 85.5%; in the assay with MDA-MB-435 melanoma it was 95.5%. Moreover, the growth in the assay with MCF7 breast was 99%; with HCT-116 colon, 56.7%; in the assay with HCC-2998 colon it was 90%; in the assay with KM12 colon, 107%.

As for `C=CCn1c(SCC(=O)Nc2ccc(C(=O)/C=C/c3cc(OC)c(OC)c(OC)c3)cc2)nnc1-c1cc(-c2ccc(OC)cc2)nc2ccccc12`, the growth in the assay with SR leukemia is 50.9%; with RPMI-8226 leukemia it was 55.5%; in the assay on OVCAR-8 ovarian, 72.8%; in the assay with OVCAR-5 ovarian, 105%; in the assay with OVCAR-4 ovarian, 90%; in the assay on SK-OV-3 ovarian it was 98%. Also, the growth with IGROV1 ovarian was 98.5%; with OVCAR-3 ovarian it was 93.4%; with HS 578T breast it was 90.4%; with NCI/ADR-RES ovarian it was 96.4%; in the assay with BT-549 breast, 90.1%; with MDA-MB-435 melanoma it was 100%. The growth in the assay on SW-620 colon is 90.8%; in the assay with MCF7 breast, 64.4%; with HCT-116 colon it was 67.8%; in the assay with HCC-2998 colon, 107%; with KM12 colon, 94%.

`Cc1cc(C)cc(Nc2ccc([N+](=O)[O-])c(NCCN3CCOCC3)n2)c1`: the growth with SR leukemia was 17%; in the assay on RPMI-8226 leukemia, 11.5%; in the assay on OVCAR-8 ovarian, 20%; in the assay on OVCAR-5 ovarian, 52.9%; in the assay with OVCAR-4 ovarian it was 52.6%; with SK-OV-3 ovarian, 50.3%. The growth in the assay with IGROV1 ovarian was 23.5%; with OVCAR-3 ovarian, 2.95% (active); with HS 578T breast it was 21.6%; with NCI/ADR-RES ovarian, 18.1%; in the assay on T-47D breast it was 56.3%; in the assay with MDA-MB-435 melanoma it was -30.1% (active). Also, the growth with SW-620 colon was 31%; in the assay with MCF7 breast it was 13.2%; in the assay with HCT-116 colon, 5.31% (active); with KM12 colon it was 15.4%.

Turning to `O=c1nc(Nc2nc3ccccc3s2)[nH]c(=O)c2ccccc12`, the growth in the assay with SR leukemia is 90.7%; with RPMI-8226 leukemia, 106%; in the assay with OVCAR-8 ovarian, 103%; with OVCAR-5 ovarian, 107%; in the assay on OVCAR-4 ovarian it was 102%; in the assay on SK-OV-3 ovarian, 64.3%. Besides, the growth was 100% with IGROV1 ovarian; 109% in the assay on OVCAR-3 ovarian; 109% with HS 578T breast; 103% in the assay on NCI/ADR-RES ovarian; 97.5% with BT-549 breast; 99.9% in the assay with MDA-MB-435 melanoma. Further, the growth in the assay with SW-620 colon is 101%; in the assay with MCF7 breast, 92.2%; in the assay with HCT-116 colon, 103%; in the assay on HCC-2998 colon, 98.4%; in the assay on KM12 colon it was 98.5%.
